# According to the supplement of paper PMC8728848:
# The sample as a whole holds a higher share of the strongest signals than the screen did.
# Experiments:
# Assay in all cases: glycan array binding signal (z-score within array); higher = stronger binding
# Settings in all cases: glycan notation: IUPAC condensed, linker removed
# [1] = biological target: GlcNAc(b1-2)[GlcNAc(b1-6)]Man(a1-6)[GlcNAc(b1-2)Man(a1-3)]Man(b1-4)GlcNAc(b1-4)[Fuc(a1-6)]GlcNAc
# How it was run: (§1)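 From the Consortium for Functional Glycomics database, 3228 arrays were curated, keeping only those whose protein sequence was available. Binding is given as a within-array Z-score averaged across arrays sharing a protein sequence and across linkers. Negative Z-scores can be read as non-binding.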
# [2] = biological target: GlcNAc(b1-3)Gal(b1-3)GalNAc
# How it was run: as §1
# [3] = biological target: GlcNAc(b1-3)Gal(b1-4)GlcNAc(b1-3)Gal(b1-4)GlcNAc(b1-2)Man(a1-3)[GlcNAc(b1-3)Gal(b1-4)GlcNAc(b1-3)Gal(b1-4)GlcNAc(b1-2)Man(a1-6)]Man(b1-4)GlcNAc(b1-4)[Fuc(a1-6)]GlcNAc
# How it was run: as §1
# [4] = biological target: GlcNAc(b1-3)Gal(b1-4)GlcNAc(b1-3)GalNAc
# How it was run: as §1
# [5] = biological target: GlcNAc(b1-3)Man
# How it was run: as §1
# [6] = biological target: GlcNAc(b1-4)GlcNAc(b1-4)GlcNAc
# How it was run: as §1
# [7] = biological target: GlcNAc(b1-4)GlcNAc(b1-4)GlcNAc(b1-4)GlcNAc(b1-4)GlcNAc
# How it was run: as §1
# [8] = biological target: GlcNAc(b1-6)Gal(b1-4)GlcNAc
# How it was run: as §1
# [9] = biological target: Kdn(a2-3)Gal(b1-4)Glc
# How it was run: as §1
# [10] = biological target: Man(a1-2)Man(a1-3)[Man(a1-2)Man(a1-6)]Man(a1-6)[Man(a1-2)Man(a1-2)Man(a1-3)]Man(b1-4)GlcNAc(b1-4)GlcNAc
# How it was run: as §1
# [11] = biological target: Man(a1-2)Man(a1-3)[Man(a1-2)Man(a1-6)]Man(a1-6)[Man(a1-3)[Man(a1-6)]Man(a1-6)]Man(b1-4)GlcNAc(b1-4)GlcNAc
# How it was run: as §1
# [12] = biological target: Man(a1-2)Man(a1-3)[Man(a1-6)]Man(a1-6)[Man(a1-2)Man(a1-3)]Man(b1-4)GlcNAc(b1-4)GlcNAc
# How it was run: as §1
# [13] = biological target: Man(a1-2)Man(a1-6)[Man(a1-3)]Man(a1-6)[Man(a1-2)Man(a1-2)Man(a1-3)]Man(b1-4)GlcNAc(b1-4)GlcNAc
# How it was run: as §1
# [14] = biological target: Man(a1-3)[Man(a1-6)]Man(a1-6)[Man(a1-2)Man(a1-3)]Man(b1-4)GlcNAc(b1-4)GlcNAc
# How it was run: as §1
# [15] = biological target: Man(a1-3)[Man(a1-6)]Man(a1-6)[Man(a1-3)]Man(b1-4)GlcNAc(b1-4)GlcNAc
# How it was run: as §1
# [16] = biological target: Man(a1-3)[Man(a1-6)]Man(b1-4)GlcNAc(b1-4)GlcNAc
# How it was run: as §1
# [17] = biological target: Neu5Ac(a2-3)Gal(b1-3)GlcNAc
# How it was run: as §1
# [18] = biological target: Neu5Ac(a2-3)Gal(b1-3)GlcNAc(b1-4)Gal(b1-4)Glc
# How it was run: as §1
# [19] = biological target: Neu5Ac(a2-3)Gal(b1-3)[GlcNAc(b1-6)]GalNAc
# How it was run: as §1
# [20] = biological target: Neu5Ac(a2-3)Gal(b1-3)[Neu5Ac(a2-3)Gal(b1-4)]GlcNAc
# How it was run: as §1
# [21] = biological target: Neu5Ac(a2-3)Gal(b1-3)[Neu5Ac(a2-6)]GlcNAc(b1-3)[Fuc(a1-3)[Gal(b1-4)]GlcNAc(b1-6)]Gal(b1-4)Glc
# How it was run: as §1
# [22] = biological target: Neu5Ac(a2-3)Gal(b1-4)GlcNAc(b1-2)Man(a1-3)[GlcNAc(b1-4)][Neu5Ac(a2-3)Gal(b1-4)GlcNAc(b1-2)Man(a1-6)]Man(b1-4)GlcNAc(b1-4)GlcNAc
# How it was run: as §1
# [23] = biological target: Neu5Ac(a2-3)Gal(b1-4)GlcNAc(b1-2)Man(a1-3)[Neu5Ac(a2-3)Gal(b1-4)GlcNAc(b1-2)Man(a1-6)]Man(b1-4)GlcNAc(b1-4)[Fuc(a1-6)]GlcNAc
# How it was run: as §1
# [24] = biological target: Neu5Ac(a2-3)Gal(b1-4)GlcNAc(b1-3)Gal(b1-4)GlcNAc(b1-3)Gal(b1-4)GlcNAc(b1-2)Man(a1-3)[Neu5Ac(a2-3)Gal(b1-4)GlcNAc(b1-3)Gal(b1-4)GlcNAc(b1-3)Gal(b1-4)GlcNAc(b1-2)Man(a1-6)]GalNAc
# How it was run: as §1
# [25] = biological target: Neu5Ac(a2-3)Gal(b1-4)GlcNAc(b1-3)Gal(b1-4)GlcNAc(b1-3)[Neu5Ac(a2-3)Gal(b1-4)GlcNAc(b1-3)Gal(b1-4)GlcNAc(b1-6)]GalNAc
# How it was run: as §1
# [26] = biological target: Neu5Ac(a2-3)Gal(b1-4)[Fuc(a1-3)]GlcNAc
# How it was run: as §1
# [27] = biological target: Neu5Ac(a2-3)Gal(b1-4)[Fuc(a1-3)]GlcNAc(b1-3)Gal(b1-4)GlcNAc
# How it was run: as §1
# [28] = biological target: Neu5Ac(a2-3)[GalNAc(b1-4)]Gal(b1-4)Glc
# How it was run: as §1
# [29] = biological target: Neu5Ac(a2-6)Gal(b1-4)GlcNAc(b1-2)Man(a1-3)Man(b1-4)GlcNAc(b1-4)GlcNAc
# How it was run: as §1
# [30] = biological target: Neu5Ac(a2-6)Gal(b1-4)GlcNAc(b1-2)Man(a1-3)[GlcNAc(b1-4)][Neu5Ac(a2-6)Gal(b1-4)GlcNAc(b1-2)Man(a1-6)]Man(b1-4)GlcNAc(b1-4)GlcNAc
# How it was run: as §1
# [31] = biological target: Neu5Ac(a2-6)Gal(b1-4)GlcNAc(b1-2)Man(a1-3)[Man(a1-6)]Man(b1-4)GlcNAc(b1-4)GlcNAc
# How it was run: as §1
# [32] = biological target: Neu5Gc(a2-8)Neu5Gc(a2-3)Gal(b1-4)GlcNAc
# How it was run: as §1
binder,measurement,setting,value
"UDA (Urtica dioica), P11218 (protein) MMMRFLSAVVIMSSAMAVGLVSAQRCGSQGGGGTCPALWCCSIWGWCGDSEPYCGRTCENKCWSGERSDHRCGAAVGNPPCGQDRCCSVHGWCGGGNDYCSGSKCQYRCSSSVRGPRVALSGNSTANSIGNVVVTEPLFDQMFSHRKDCPSQGFYSYHSFLVAAESFPAFGTIGDVATRKREVAAFLAHISQATSGERSDVENPHAWGLCHINTTTVTENDFCTSSDWPCAAGKKYSPRGPIQLTHNFNYGLAGQAIGEDLIQNPDLVEKDPIISFKTALWFWMSQHDNKPSCHDIVLNANSAANRIPNKGVIGNIISRAFGHDDFAVRSSSIGFYKRYCDMLGVSYGHDLKYWFDNTPSSEFQRIQMRVAA",glycan array binding signal (z-score),[1],-0.162
same,glycan array binding signal (z-score),[2],-0.181
same,glycan array binding signal (z-score),[3],0.026
same,glycan array binding signal (z-score),[4],-0.182
same,glycan array binding signal (z-score),[5],-0.17
same,glycan array binding signal (z-score),[6],2.6
same,glycan array binding signal (z-score),[7],2.39
same,glycan array binding signal (z-score),[8],-0.173
same,glycan array binding signal (z-score),[9],-0.168
same,glycan array binding signal (z-score),[10],4.32
same,glycan array binding signal (z-score),[11],4.79
same,glycan array binding signal (z-score),[12],4.54
same,glycan array binding signal (z-score),[13],8.27
same,glycan array binding signal (z-score),[14],10.8
same,glycan array binding signal (z-score),[15],5.89
same,glycan array binding signal (z-score),[16],6.43
same,glycan array binding signal (z-score),[17],-0.164
same,glycan array binding signal (z-score),[18],-0.174
same,glycan array binding signal (z-score),[19],-0.176
same,glycan array binding signal (z-score),[20],-0.25
same,glycan array binding signal (z-score),[21],-0.177
same,glycan array binding signal (z-score),[22],-0.174
same,glycan array binding signal (z-score),[23],-0.169
same,glycan array binding signal (z-score),[24],-0.024
same,glycan array binding signal (z-score),[25],-0.161
same,glycan array binding signal (z-score),[26],-0.19
same,glycan array binding signal (z-score),[27],-0.171
same,glycan array binding signal (z-score),[28],-0.189
same,glycan array binding signal (z-score),[29],1.69
same,glycan array binding signal (z-score),[30],-0.179
same,glycan array binding signal (z-score),[31],4.09
same,glycan array binding signal (z-score),[32],-0.107
